Assay results: PubChem BioAssay AID1014 (NMMLSC, 2008)
Active and inactive are the calls of the source. No stated cut-off is given here; in the data, active means inhibition of mean fluorescence above about 33%; inactive means the rest.

Experiment: quorum sensing inhibitors in bacterial reporter, SAR follow-up, flow cytometry, SAR analogs (AID 1014);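 further: Staphylococcus aureus RN6390 with RNAIII-GFP reporter stimulated by AIP; bacteria incubated with compound for 3 hours at 37 °C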
Settings: at 20 µM, stronger effect = higher value; inhibition of percent positive cells: flow cytometry fluorescence, measured here: percent reporter-positive cells

Row | SMILES | inhibition of mean fluorescence | inhibition of percent positive cells
1 | O=C(NCC(c1cccnc1)N1CCc2ccccc21)c1cccc(Br)c1 (configuration not stated) | 29.6% (inactive) | 0.1%
2 | COc1cc(C(=O)NCC(c2cccnc2)N2CCN(c3ccccc3F)CC2)cc(OC)c1OC (configuration not stated) | -57.3% (inactive) | -1.5%
3 | O=C(Nc1ccc2c(c1)OCCO2)N1CCCC(CN2CCc3ccccc3C2)C1 (configuration not stated) | -1.4% (inactive) | 0.1%
4 | Cc1ccc(S(=O)(=O)c2nnn3c2nc(Nc2cc(C)cc(C)c2)c2ccccc23)cc1 | -4% (inactive) | -1.1%
5 | CC1CCCN(C(C(=O)NC2CCCC2)c2cc3c(cc2[N+](=O)[O-])OCO3)C1 (configuration not stated) | 14.5% (inactive) | -1.7%
6 | O=C(NCC(c1cccnc1)N1CCN(c2ccccc2)CC1)c1ccc(F)cc1 (configuration not stated) | -24.9% (inactive) | -0.8%
7 | O=C(O)c1sc2ccccc2c1Nc1ccccc1 | -2.8% (inactive) | 0.6%
8 | COc1ccc(NC(=O)C(c2cc3c(cc2[N+](=O)[O-])OCO3)N2CC(C)CC(C)C2)cc1 (configuration not stated) | 49.3% (active) | 0.5%
9 | O=C(CN1CC(=O)Oc2ccccc21)Nc1ccc2c(c1)OCO2 | -25.8% (inactive) | -0.2%
10 | O=C(Nc1ccc2c(c1)OCO2)C(c1ccccc1)N1CCC(Cc2ccccc2)CC1 (configuration not stated) | 63% (active) | 4.2%
11 | CC1CCN(CCC(=O)Nc2ccc3c(c2)OCO3)CC1 | 10% (inactive) | 1.6%
12 | CC(=O)c1cc2c(O)c(O)ccc2o1 | 17.9% (inactive) | -0.1%
13 | COc1ccccc1N1CCN(C(CNC(=O)c2cccc(Cl)c2)c2cccnc2)CC1 (configuration not stated) | 72.3% (active) | 15.4%
14 | O=C(NCC(c1cccnc1)N1CCN(c2ccccc2F)CC1)c1ccccc1 (configuration not stated) | -24.2% (inactive) | -1.5%
15 | CC1CCN(C(C(=O)Nc2ccc3c(c2)OCO3)c2ccccc2)CC1 (configuration not stated) | 32.4% (active) | -0.7%
16 | N#Cc1c(NC(=O)COC(=O)CN2C(=O)c3ccccc3C2=O)sc2c1CCCC2 | -2.3% (inactive) | -0.2%
17 | COc1ccc(C(=O)NCC(c2cccnc2)N2CCN(c3ccccc3F)CC2)cc1OC (configuration not stated) | -7.3% (inactive) | -1.8%
18 | O=C(c1ccco1)c1coc2ccc(O)cc12 | -10.7% (inactive) | 0.2%
19 | O=C(NC1CCCC1)C(c1cc2c(cc1[N+](=O)[O-])OCO2)N1CCN(C2CCCCC2)CC1 (configuration not stated) | -24.8% (inactive) | -1.4%
20 | COc1ccccc1N1CCN(C(CNC(=O)c2ccc(F)cc2)c2cccnc2)CC1 (configuration not stated) | 6.4% (inactive) | -1.7%
21 | O=C(NCCN1CCN(C(=O)c2cc(F)c(F)cc2Cl)CC1)c1cc(F)c(F)cc1Cl | -25.7% (inactive) | -1.2%

Row | SMILES | inhibition of mean fluorescence | inhibition of percent positive cells
22 | COc1ccc(Nc2nc3c(S(=O)(=O)c4ccccc4)nnn3c3ccccc23)cc1 | -5.6% (inactive) | -0.4%
23 | CCOC(=O)c1c(-c2cc(Cl)c(OC)c(Cl)c2)oc2ccc(O)cc12 | -4.9% (inactive) | -0.4%
24 | COc1ccc(OC)c(C(=O)c2coc3ccc(O)cc23)c1 | -21.9% (inactive) | 0%
25 | CCc1c(C(=O)c2ccccc2)oc2c(C)c3oc(=O)cc(C)c3cc12 | -0.6% (inactive) | -1.3%
26 | COc1ccc(S(=O)(=O)c2n[nH]n3c2nc(=O)c2ccccc23)cc1 | 34.1% (active) | -1.8%
27 | CC1CCN(c2c(NCC3CCC(C(=O)NCc4ccc5c(c4)OCO5)CC3)c(=O)c2=O)CC1 (configuration not stated) | -24.3% (inactive) | -0.6%
28 | O=C(NC1CCCCC1)C(c1cc2c(cc1[N+](=O)[O-])OCO2)N1CCCCC1 (configuration not stated) | 12% (inactive) | -0.2%
29 | Cc1ccc(Nc2nc3c(S(=O)(=O)c4ccc(C)cc4)nnn3c3ccccc23)cc1 | -16% (inactive) | 0.9%
30 | COc1cccc(C(=O)NCC(c2cccnc2)N2CCN(c3ccccc3OC)CC2)c1 (configuration not stated) | 10.5% (inactive) | -0.3%
31 | O=C(CSc1cn(CC(=O)N2CCCCC2)c2ccccc12)Nc1ccc2c(c1)OCO2 | -6.3% (inactive) | -0.1%
32 | CCc1ccc(Nc2nc3c(S(=O)(=O)c4ccc(Br)cc4)nnn3c3ccccc23)cc1 | -16.7% (inactive) | 0%
33 | COc1ccc(N2CCN(C(CNC(=O)c3cccc(Cl)c3)c3cccnc3)CC2)cc1 (configuration not stated) | -42% (inactive) | -1.7%
34 | CC1CCCN(C(C(=O)Nc2ccc(C(C)C)cc2)c2cc3c(cc2[N+](=O)[O-])OCO3)C1 (configuration not stated) | 14.1% (inactive) | -0.2%
35 | CCOC(=O)c1c(C)oc2cc(Br)c(O)c(C=O)c12 | -4.5% (inactive) | 2.9%
36 | COc1ccc(C(=O)N2CCC(C(=O)Nc3ccc4c(c3)OCO4)CC2)cc1 | -3.1% (inactive) | 0%
37 | COc1ccc(C2C(C(=O)Nc3ccc4c(c3)OCO4)c3ccccc3C(=O)N2C2CCCCC2)cc1 (configuration not stated) | 8% (inactive) | 0.6%
38 | NC1=NC(=O)CC(C(=O)Nc2ccccc2)S1 (configuration not stated) | -19.2% (inactive) | -0.6%
39 | N#Cc1c(NC(=O)CN2C(=O)c3ccccc3C2=O)oc(-c2ccccc2)c1-c1ccccc1 | 41.7% (active) | 0.2%
40 | O=C(Nc1ccc2c(c1)OCO2)C1CCN(Cc2cnn(-c3ccccc3)c2-n2cccc2)CC1 | -33.1% (inactive) | -0.6%
41 | CCOC(=O)C1CCN(C(C(=O)Nc2ccc3c(c2)OCO3)c2ccccc2)CC1 (configuration not stated) | -1% (inactive) | -0.4%
